According to the supplement of paper PMC3334620:
Whole data set: some 33,000 sequences, median “E-score (-0.5 to 0.5)” near -0.04, cut for the highest 2% near 0.36. The full list was thinned out, with the highest values kept by preference.

Each sequence was assayed against T1, Hmlalpha2 (UniProt P0CY09) (assay: PBM E-score (8-mer binding enrichment) (E-score (-0.5 to 0.5)); higher = stronger / more preferred TF binding). Conditions: protein concentration: 200 nM; construct: GST-full length.
T1 sequence: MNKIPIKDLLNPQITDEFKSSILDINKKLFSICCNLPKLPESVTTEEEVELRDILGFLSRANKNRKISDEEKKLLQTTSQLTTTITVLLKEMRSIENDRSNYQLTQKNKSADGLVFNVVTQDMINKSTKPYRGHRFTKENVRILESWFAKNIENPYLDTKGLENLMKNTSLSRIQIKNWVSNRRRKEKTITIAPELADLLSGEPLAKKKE
Procedure: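 Universal 'all 10-mer' protein binding microarrays (Agilent AMADID 015681) probed with GST-tagged S. cerevisiae TFs (full-length or DBD) made by in vitro transcription/translation (PURExpress), about 100-200 nM. Bound TF was detected with fluorescent anti-GST. Each ungapped 8-mer (which stands for itself and its reverse complement) is scored by the PBM enrichment score (E-score), a modified Wilcoxon-Mann-Whitney statistic from -0.5 to +0.5, computed with the Universal PBM Analysis Suite. Scale: above 0.35 generally sequence-specific binding.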

Sequence	PBM E-score
ACATGCCA	0.397
GAGTATAA	0.169
GAAATACA	0.346
AACATGAG	0.379
AAACATAG	0.291
GCCACGAC	-0.0179
ACTCGGGG	-0.134
GCGCACAC	-0.189
TACACGAA	0.456
AACAACAA	0.306
TCTCTGAA	-0.162
CATGTATC	0.405
AACGCGTA	0.359
CTCGTGTC	0.257
GGCAAAGA	-0.0294
GTACTACA	0.369
GCAAGCGA	0.0703
GGCAACAA	0.0607
AGCAGGCG	0.046
GCATGTCC	-0.0024
CACCATGC	-0.0851
GATGTTTA	0.223
AACGTGTA	0.455
GAGACGAC	-0.19
AGCTTGTC	0.133

Sequence	PBM E-score
TTCACGAA	0.019
ACACCTAG	-0.163
CACACCGC	-0.0386
AATACAAT	0.249
GATGCATC	0.0847
TAATTAGA	0.167
GCGAAACC	0.104
AGCGTAAA	0.22
ATTGAGCA	0.0182
ACATGAGA	0.406
ACCATTAG	-0.0407
CAGCTACC	-0.168
GTTCTGAA	0.213
AATGGAGT	-0.0239
ATGTATCG	0.323
CTGTTAAC	0.304
GCACGCAC	-0.213
GTGTTATA	0.444
AGTATTAA	0.249
CTTTCATA	0.162
CATGTGAC	0.19
CCCTTAGA	-0.353
GGTGGGGA	-0.0925
ATGTCAAT	0.4
AGATGTAC	0.121

Sequence	PBM E-score
CGCTGAGA	-0.139
AGATGGTG	-0.0243
GTATATAA	0.29
GTGCATGA	0.0341
ACGGACAT	-0.0204
GAGAATAC	0.242
ACATATAT	0.27
ATCTGAGC	-0.0204
AAACATGT	0.445
ACTTTAGA	-0.0293
ATAACATA	0.437
ACTACACG	0.454
ACGTAATA	0.431
ATCGCGTA	0.368
ACATGCAC	0.36
GCATGCGA	0.0698
AACAACAG	0.108
CTTACATA	0.426
GTGTACTA	0.311
CCTTAGAG	-0.462
AAATTTAG	0.0397
AAATATTA	0.317
CGTGCCTC	-0.119
CGTGTCAG	0.273
GACGTAAA	0.28

Sequence	PBM E-score
GTTACATA	0.421
AGCGTGTC	0.317
ACTACACT	0.253
TCTATACA	0.209
CTTGTACA	0.403
ACTTAGGA	-0.0292
CCGCTCCC	-0.362
GACGCGGA	0.0365
CCGGTTTA	0.0123
CGTTACAA	0.318
CTACACCC	0.0904
CTTGTGTA	0.41
TTGTACAA	0.442
ATTTAACA	0.429
ACTTGTGA	0.148
ACTACTTG	0.154
ATGTAGGC	0.169
GACCTCCA	-0.0969
AAGCTACA	0.158
TCCGCGGA	-0.0621
ATCGCTCG	-0.128
ACCCTTAA	-0.0263
AACACAAA	0.261
CCATGACA	0.0453
ATCATGAA	-0.0623

Sequence	PBM E-score
CAAGATAG	-0.0379
AAGTTATG	0.256
CCTAGGCG	-0.303
AGCCCTCC	-0.312
ATGTTAAT	0.447
GATGTATA	0.237
CGTGTCGC	0.214
AGTGTAGA	0.171
CCATGATC	-0.128
GTATGTCA	0.352
CTTGTTCC	-0.0361
CCCTGACG	-0.351
AGAATACA	0.366
ACGTAACG	0.161
TAGTCGCA	-0.085
TAAGCAGA	0.00375
CATTAACC	0.128
GTTAACCA	0.285
GACTGACC	-0.192
AACATAGG	0.38
AAGTAGAG	0.018
ATGTAATG	0.479
CTTGAGGA	-0.227
CACACAGA	0.221
CCATAACA	0.333

Sequence	PBM E-score
CACGTGTC	0.25
GTTTAAAA	0.215
AAAGAATC	-0.124
ACCATCGT	-0.151
GCCAAGAC	-0.161
CCCACCAC	-0.191
GGTACACA	0.246
AACACTAT	0.231
AATACGTA	0.317
ACTAAGTC	-0.157
AAGTACAA	0.199
AACTACAT	0.392
TACATGCA	0.438
GAATGTAC	0.16
TGTTACAA	0.31
ATGTACAT	0.457
CCATGTCC	-0.00972
ATACTACA	0.32
ATCGCGTC	0.216
CACTACAG	0.126
ATATGCCC	-0.274
GCCATCTA	-0.19
CTTGCGTA	0.286
GCCTGCCA	-0.0217
ATCTCGTA	0.191

Sequence	PBM E-score
ACACGGGT	0.391
AACTGCGT	0.257
ACTTACAT	0.43
AGAGTGTA	0.0904
ATTTTTAA	0.237
AATGCCCA	0.0243
TAGTAAAA	0.306
TACACACA	0.43
TCAGGAGA	-0.123
GACGGTCA	-0.196
GAAAGTTC	-0.218
ATCTGCCA	-0.149
GCGCGTTA	0.372
GGCTTAAA	-0.0594
GTAATAGA	0.257
GAGTGTTA	0.21
AGATTACT	0.141
GCATTGAC	0.0683
AGGTAAAG	0.19
CAAGTCTG	-0.00344
GTGTTTAA	0.351
GAACCACA	0.0162
ACACACAA	0.313
CCCATACC	-0.159
ATGCGAGG	-0.117

Sequence	PBM E-score
AAGCACGC	0.0885
ATGTGTTC	0.233
TTTCGAAA	0.0465
ATCTACGA	0.014
AACATTAC	0.332
ATTCTTAA	0.148
ACGTTATC	0.145
ACGTGTTG	0.415
TGCCTCCA	-0.233
CCTTGTAA	0.454
CGAGGCAA	0.126
CTGTACAG	0.0499
CATACACC	-0.076
CCCAATCA	-0.113
CGTTTAAG	-0.102
GATGTTAA	0.383
AGCCACCC	-0.289
ATGGTCGA	-0.0159
ACGATGTC	0.0103
CATGTAGG	0.407
AAGTGTAC	0.0982
ACCTTACC	0.0897
AGCCATCG	-0.171
ATGTGAAT	0.297
GACGTGAA	-0.0003

Sequence	PBM E-score
AAATGTTA	0.33
CTACACGC	0.428
CTACAGAG	0.184
CTATTACA	0.442
ATGGGACG	-0.19
AGCATAGG	-0.178
TCACCGAA	0.0184
ATTGTATA	0.171
TCCTCGCA	-0.204
ATGTCAAA	0.354
CGATTACA	0.461
GTATGTTA	0.414
GATACATA	0.32
ATCTTGTG	-0.0105
CATGAGGC	-0.166
GAAGTCGA	-0.0459
AACATGGT	0.384
GGTGTAAA	0.351
CCAAGCGC	-0.0307
TCATAGCA	-0.0434
CCTATGTC	0.0957
TCTGTAAA	0.278
TATAACGA	0.176
CCGTAAAG	0.0757
GCCATTTA	0.00861

Sequence	PBM E-score
ACATGGAG	0.262
GCCTATGA	-0.147
ATCTACGC	0.368
CAATGTTA	0.284
ACGAAAGA	-0.0344
GCGTAAAC	0.404
GTTAAAAC	0.343
TGATGCAA	0.0282
TAATTACA	0.462
CAACATGA	0.449
ACCATGTA	0.467
AATGTACC	0.166
ACAGGGAA	0.0611
TCACAGCA	0.0289
ATGGCAAA	-0.00556
ATGTTGAA	0.395
CACTACAC	0.394
TATGTTCA	0.316
ACATGCCT	0.3
AAAACATA	0.39
AAGTAAAG	0.0486
ATTACAAC	0.4
CCCTGGGC	-0.302
GAGTAGAA	0.147
ATACACAC	0.429

Sequence	PBM E-score
AATTTTAC	0.347
GCACATGA	0.0937
CACCGGCG	-0.12
AAGTAAAC	0.283
AATCATGA	0.0793
CCTATGAA	-0.065
CGGGGAGA	-0.256
GGATGACC	-0.218
CACAGGTC	-0.101
AGCGTTGG	-0.0565
CGGGGCGC	-0.244
TCAATACA	0.372
ATCTACTC	0.00965
AGTACAAA	0.161
CTGTAAAG	0.244
GTGTAAAA	0.467
ACATGATA	0.435
CGATCCGA	-0.256
GACACGGA	0.224
AAACCGAG	-0.204
TAACACCA	0.314
TGTTGAAA	0.37
GTATCCTA	0.0388
ACATATGT	0.369
TACACGGA	0.447

Sequence	PBM E-score
CTATGTTA	0.414
ATACGGTC	-0.0524
CATACGCG	0.177
GCATACAC	0.256
ACGACCCC	-0.127
AATTAACT	0.173
AACCCGAT	0.0593
CGGTGCGC	-0.279
CTGCCTTA	-0.206
ATACATGC	0.427
GGTGAGTA	0.135
CGCATGTC	0.274
CAACACTA	0.169
GATGTAAC	0.215
ATGTTTAC	0.433
TGCTTACA	0.305
AGAAAGTG	-0.223
GCGTTAAA	0.366
CTCATGGA	-0.142
CATTACAC	0.474
CGATGTAA	0.417
GAGGTTAC	0.0883
GGCTTGAC	-0.093
ATCATGCA	-0.0495
TACGTATA	0.327

Sequence	PBM E-score
CGAATTCA	-0.0293
ATGTTATA	0.418
ATTACAGG	0.352
TATCGTCA	-0.00037
CACTACAA	0.268
GTTACGTA	0.293
AGAATAGC	-0.15
AGGCACGC	-0.188
CAATCGGC	-0.156
ACGGTCCC	-0.356
AATCAACC	-0.103
ATGTTAAA	0.473
CCGGACAA	0.0112
ACATGGAA	0.317
CTGTTAAA	0.258
GTGCGTAA	0.406
AACATGTG	0.395
CCTTGCCC	-0.198
CCTCTCCG	-0.305
CCTACACG	0.393
CAGCAGCG	0.0849
CTGTATTA	0.191
GTTAACTA	0.362
CCCGCCAC	-0.152
GATTTACC	0.18

Sequence	PBM E-score
CGGAGCTA	-0.0643
CATACATA	0.329
CTGTGTCA	0.0766
ACCGTGTA	0.473
CACAGATC	-0.0314
AATTAACA	0.425
ACAACAAG	0.298
AACACGGC	0.359
CGATGTAG	0.106
AGGAGAGG	-0.277
ATGGGTTG	0.0606
TGAATAAA	0.245
AGACTCGA	-0.211
GATATGTA	0.345
GAACATGC	0.272
CGCGTAGA	0.359
AGCATTGA	-0.135
CATTAACG	0.277
CTGATTAC	0.369
ATAACAGG	0.194
AAACACAG	0.318
CCTTGTTA	0.371
GATGTCGA	0.126
